# A selection: hits, their analogues and other compounds. The true share with any hit is near 17%.
# TDP1 cell CPT = growth inhibition of DT40 Tdp1-/-;hTDP1 cells with camptothecin (screen for TDP1 inhibitors). 12% of 420,000 active. chicken DT40 Tdp1-/-;hTDP1 cells + 20 nM CPT, ATP luminescence, 48 h. Potency, µM (series often up to 46.2 µM), for inactives: top-dose activity change, negative = growth inhibition, actives largely listed as inhibitors; also: % is scaled to controls: 0 for no effect and ±100 for the full control effect; nearly all actives have a fitted effect of over 55% in size
#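 Chicken DT40 Tdp1-/- cells stably complemented with human TDP1 were seeded at 400 cells/well in medium containing 20 nM camptothecin, exposed to pin-transferred compounds, and grown at 37 °C for at least 48 hr. Viability was read as ATP luminescence.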
# ATXN2 expr inh = ATXN2 expression inhibition; AID 1745845; HEK-293 ATXN2-luciferase reporter, luminescence, 24 h; Potency, µM (titrated, usually from 57 µM), inactives show at the highest dose activity change, negative = inhibition, hits mostly inhibitors; 0.72% of 360,000 active; also: % is scaled to controls: 0 for no effect and ±100 for the full control effect; nearly all actives have a fitted effect of over 55% in size
#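 qHTS (up to 57 uM final) was run with 24 h compound exposure of reporter cells at 37 °C. Each well was multiplexed: SteadyGlo luminescence measured ATXN2-luciferase expression after a fluorogenic Gly-Phe-AFC viability readout (25 uM final).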
# HepG2 tox = kills HepG2 cells in TGF-b inhibitor counter-screen; HepG2 CAGA-GFP viability, ATP luminescence, 18 h; Potency, µM (top dose mostly 46.1 µM), for the others: top-dose activity change, negative = cytotoxicity, hits mostly cytotoxic; 0.76% of 410,000 active; AID 588856
#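 CellTiter-Glo luminescence gave cytotoxicity after 18 hours at 37 degrees C. The cells were HepG2 CAGA-GFP in 1% FBS DMEM, stimulated with 500 pg/mL TGF-beta after compound addition. %Activity was normalised to no-cell wells (complete cell-killing) and DMSO (no toxicity), and curves were fitted and classified.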
# ATXN viability = cell viability loss in ATXN counter-screen. S2 cells (HEK-293 line with an ATXN2-luciferase reporter) viability, CellTiter-Fluor protease fluorescence, 24 h. Potency, µM (titrated, usually from 56.7 µM), usual class: cytotoxic. 0.49% of 400,000 active. AID 651635; also: nearly all actives have a fitted effect of over 40% in size
# TDP1 cell noCPT = qHTS for Inhibitors of human tyrosyl-DNA phosphodiesterase 1 (TDP1): qHTS in cells in absence of CPT; Potency, µM (highest dose often 46.2 µM), for inactives: at the highest dose activity change, negative = growth inhibition, most hits filed as inhibitors; 15% of 420,000 active; DT40 Tdp1-/- hTDP1 cells, no CPT, ATP luminescence, 48 h; AID 686978, 2013; also: % is scaled to controls: 0 for no effect and ±100 for the full control effect; nearly all actives have a fitted effect of over 55% in size
#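 Chicken DT40 Tdp1-/- cells complemented with human TDP1, screened without camptothecin (DMSO vehicle only), 400 cells/well. Compounds pin-transferred, cells incubated at 37 °C for at least 48 hr. Growth read as ATP-dependent luminescence (CellTiter-Glo, 30 min at RT).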
# TGFb inhibitor = blocks TGF-b signaling; HepG2 CAGA-GFP TGF-b/SMAD3 reporter, GFP fluorescence, 18 h; TGF-beta stimulated, 500 pg/mL final; Potency, µM (titrated, usually from 46.1 µM), without a hit: top-dose activity, negative = inhibition, usual class: inhibitors; 1.2% of 410,000 active; AID 588855; also: % is scaled to controls: 0 for no effect and ±100 for the full control effect; nearly all actives have a fitted effect of over 65% in size
#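 HEPG2 CAGA-GFP, 1000 cells/well; 2 h settle, 37 C; cpd via pin tool; TGF-b 500 pg/mL final; 18 h, 37 C; GFP imaging ex488/em500-530; %Activity normalised to -TGF-b and +DMSO controls; CRC fit, curve class.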
# * marks the source's active call; other numbers are inactive results; i = inactive; ? = inconclusive; . = no result given; ! = not confirmed by another sample; [ ] = remark or other dose. Calls follow the shape of the dose curve; as a rule, active = well fitted curve in the direction sought with a large enough effect; inconclusive = small, poorly fitted or top-dose-only effect, or another doubt; inactive = no such curve, though single readings can be large; an effect the other way counts as inactive or inconclusive. Potency is read from the fitted curve at half-maximal effect.
SMILES,TDP1 cell CPT,ATXN2 expr inh,HepG2 tox,ATXN viability,TDP1 cell noCPT,TGFb inhibitor
O=C1C(c2ccccc2)SC(=Nc2ccccc2)N1S(=O)(=O)c1ccccc1 (stereo not given),-7%,2%,-23%,i,0%,8%
Cc1ccnc(N2CCC(C(=O)Nc3ccc4c(c3)OCO4)CC2)n1,-18%,-2%,2%,i,-20%,-10%
Cc1ccc(S(=O)(=O)N2CCN(CC(=O)NC3CCCc4ccccc43)CC2)cc1C (stereo not given),?,-25%,0%,i,18µM*,?
COc1cccc(NC(=O)c2sc3nc4n(c(=O)c3c2C)CCC4)c1,?,26%,-19%,i,15µM*!,3%
C=CCn1c(SCC(=O)Nc2cccc(S(N)(=O)=O)c2)nc2sc(C)c(C)c2c1=O,?,-5%,-8%,i,?,-5%
CCOC(=O)N1CCN(S(=O)(=O)c2ccc(C(=O)Nc3sc4c(c3C(=O)OC)CCN(C)C4)cc2)CC1,?,?,-54%,?,?,0%
Cc1oc(-c2ccccc2NC(=O)c2cccnc2)nc1CNC(=O)c1ccc(N(C)C)cc1,1%,.,.,?,-16%,.
CO/N=C(/C(=O)N[C@@H]1C(=O)N2C(C(=O)[O-])=C(C[n+]3ccn4ncccc43)CS[C@H]12)c1nsc(N)n1,6%,7%,.,i,-14%,.
CCN1CCc2c(sc(-n3cccc3)c2C(C)NC(=O)Nc2ccccc2C)C1 (stereo not given),?,.,-16%,.,23µM*,?
O=C(CSc1nnc(-c2ccc(F)cc2)c2ccccc12)NCC1CCCO1 (stereo not given),-14%,-3%,-15%,i,-16%,-18%
O=C1[C@H](Cc2ccccc2)NC/C=C\C[C@H](c2ccc(Cl)cc2)N1Cc1ccc(Cl)cc1,?,.,-61%,.,?,?
Cc1ccc(C(=O)Nc2ccccc2C(=O)N2CCCC(C)C2)cc1 (stereo not given),1%,7%,-27%,i,-5%,1%
Cc1ccc(S(=O)(=O)NC23CC4CC(CC(C4)C2)C3)cc1,?,.,-20%,.,21µM*,-55%
CC(C)n1nc(Cc2cccc3ccccc23)c(C#N)c1N,.,-1%,-12%,i,.,1%
Cc1cccc(/C=N/NC(=O)c2cc(C)nc3ccccc23)n1,?,.,-1%,i,?,31%
COc1cc(CN2CCN(c3cccc(C)c3C)CC2)cc(Br)c1O,13µM*,-67%,-108%,?,21µM*,?
OCC1OC(n2cnc3c(NO)ncnc32)C(O)C1O (stereo not given),0.89µM*,.,6%,.,5µM*,-6%
Cc1c(C(=O)NCCO)[n+](=O)c2ccccc2n1[O-],6%,9%,.,i,-18%,.
Cc1noc(C)c1CSc1nc2ccccc2c(=O)n1-c1ccccc1,6.5µM*,-3%,1%,?,5.8µM*,11%
Nc1ccccc1SC(CC(=O)c1ccccc1)c1cccc([N+](=O)[O-])c1 (stereo not given),16µM*,.,-114%,.,5.2µM*,?
CCOC(=O)[C@H]1[C@H]2COc3ccc(OC)cc3[C@@H]2N2C(=O)CN(Cc3ccc(F)cc3)C(=O)[C@@]12C,?,9%,-4%,i,?,-4%
CC(C)C1OC(c2cccc(NC(=O)c3cccs3)c2)OCC1(C)C (stereo not given),?,-35%,0%,i,23µM*,?
C=Cc1ccc(C2=CC(=O)C[C@H](c3ccc(OC)cc3)C2)cc1,-17%,36%,-8%,i,?,-6%
COc1cnc(-c2cccc(C(F)(F)F)c2)c(NC(=O)c2cc3ccccc3s2)n1,18µM*,?,-61%,i,10µM*,?
COc1cccc(CNc2nc(NC(C)C)nc3ccsc23)c1OC,18µM*,-32%,-47%,?,21µM*,?
SMILES,TDP1 cell CPT,ATXN2 expr inh,HepG2 tox,ATXN viability,TDP1 cell noCPT,TGFb inhibitor
Cc1nnsc1-c1nnc(SCC(=O)c2ccccc2)n1C1CC1,-1%,-3%,17%,i,?,5%
COCCN(C(=O)COC(=O)/C=C/c1ccc2c(c1)OCO2)c1c(N)n(Cc2ccccc2)c(=O)[nH]c1=O,6%,7%,10%,i,-8%,-2%
COc1ccc(NC(=O)CCn2cccn2)cc1OC,2%,8%,-2%,i,20%,-1%
CSc1ncccc1C(=O)OCC(=O)c1cccc(Br)c1,-6%,6%[11.3 µM],-1%,i,-12%,9%
COc1cccc(OC)c1C(=O)OCC(=O)N(c1ccccc1)C1CCCCC1,15µM*,-16%,-30%,i,8.2µM*,-24%
Nc1ncnc2c1ncn2[C@@H]1O[C@@H](CO)[C@H](O)[C@H]1O,.,-6%[25.6 µM],.,i,.,.
COC(=O)C1=C(C)N(c2ccc(S(N)(=O)=O)cc2)C(=O)C1,1%,0%,2%,i,-2%,4%
Cc1ccc(/C=N/NC(=O)c2cccc3ccccc23)o1,13µM*,16%,1%,i,8.2µM*,-7%
O=c1oc(-c2ccccc2)cc(Cl)c1Cl,1.6µM*,?,-97%,.,1.8µM*,11µM*
O=C(Cc1ccc(-c2ccccc2)cc1)NCCS(=O)(=O)N1CCN(c2ccccc2F)CC1,10µM*,.,5%,.,15µM*,-2%
CNc1cncc(C(=O)O)c1,10%,3%,3%,i,1%,1%
Cc1cccc(-c2ccc3[nH]c4c(c3c2)CCN2C[C@H]3[C@H](C)ON(C)[C@H]3C[C@@H]42)c1,?,?,-36%,i,15µM*,?
Cc1ccc(NC(=O)CN(C)S(=O)(=O)c2cccc3cccnc23)cc1,-3%,-11%,7%,i,?,2%
Cc1cccc(NC(=O)c2ccc3[nH]c(=O)c(=O)[nH]c3c2)n1,-9%,.,1%,i,?,14%
Cc1ccc2c(c1)c1ncnc(N3CCN(c4ccccc4)CC3)c1n2C,21µM*,?,-1%,i,?,10%
O=C(O)C1Cc2[nH]cnc2C(c2ccccc2O)N1 (stereo not given),13%,-6%,-1%,i,4%,-20%
COc1ccc(OC)c(C(=O)c2c(C)oc3cc([N+](=O)[O-])c(O)c([N+](=O)[O-])c23)c1,?,1%,6%,i,?,1%

# Screens: PubChem, National Center for Advancing Translational Sciences (NCATS)
